# High-throughput results (PubChem)
# Pf growth 96h = P. falciparum growth inhibition at 96 hour, primary screen for plastid delayed-death inhibitors; AID 504834; actives 6.9% (n = 320,000); P. falciparum luciferase reporter growth, 96 h; Potency, µM (top dose mostly 28.7 µM), inactives show at the highest dose activity change, negative = inhibition, most hits filed as inhibitors; further: potency means the concentration at half of the fitted maximal effect; on the % scale 0 is the no-effect control and ±100 the full control effect
#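 P. falciparum expressing integrated firefly luciferase grown in erythrocytes (2% hematocrit, 0.05% parasitemia final) with compounds for 96 hours at 37 C, 5% CO2. Growth inhibition read as loss of luminescence after adding luciferase detection reagent.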
# Cycloheximide cs = affects cycloheximide protein synthesis inhibition readout, counter-screen; actives 12% (n = 300,000); max response, %; cell reporter, cycloheximide protein synthesis inhibition counterscreen; in the data active means max response mostly above about 13%, no sharp cut-off; inactive means mostly below about 14%; further: read at 38.3 µM for the half of the compounds with a filed dose; 0% is about no effect
# Pf growth 48h = P. falciparum growth inhibition at 48 hours (one generation) | Potency, µM (highest dose often 28.7 µM), inactives show at the top dose activity change, negative = inhibition, usual class: inhibitors | actives 5.9% (n = 310,000) | P. falciparum luciferase growth in erythrocytes, 48 h; further: potency means the concentration at half of the fitted maximal effect; on the % scale 0 is the no-effect control and ±100 the full control effect
#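 Growth was read as firefly luciferase luminescence after a 48 h, 37 C, 5% CO2 exposure of compounds to reporter-bearing P. falciparum cultures (0.1% parasitemia, 2% hematocrit final) in Albumax-supplemented RPMI 1640.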
# HCV inhibitor = blocks hepatitis C virus | Potency, µM (highest dose often 41.8 µM), for the others: at the top dose activity change, negative = inhibition, most hits filed as inhibitors | Huh7.5.1 HCVcc-Cre infection, luciferase reporter, 44 h | AID 651820 | actives 3.4% (n = 340,000); further: potency means the concentration at half of the fitted maximal effect; on the % scale 0 is the no-effect control and ±100 the full control effect
#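 Infectious HCVcc-Cre (~0.5 moi) was added to cells just after compound, with cells seeded 4 h earlier at 1,000 per well. Luciferase activity after 44 h culture reported infection; substrate was incubated 15 min at room temperature before reading.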
# AMA1-RON2 inh = inhibitors of Plasmodium falciparum AMA1-RON2 interaction; AlphaScreen AMA1-biotinylated RON2 peptide binding; Potency, µM (doses to about 58.2 µM), inactives show at the top dose activity change, negative = inhibition, usual class: inhibitors; actives 0.2% (n = 360,000);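 further: potency means the concentration at half of the fitted maximal effect; 0% = vehicle wells and -100% = peptide control; nearly all actives have a fitted effect of over 45% in size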
#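 AMA1 (3D7) with his tag at 25 nM final met compounds first, then biotinylated RON2 peptide at 25 nM; detection used donor plus acceptor beads, 10 µg/mL apiece, read by AlphaScreen after 30 min at room temperature.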
# Shiga inhibitor = Shiga toxin inhibition. actives 9.2% (n = 290,000). Vero cells, Shiga toxin protein synthesis inhibition reporter. inhibition, % at 38.7 µM; in the data active means inhibition mostly above about 28%, no sharp cut-off; inactive means mostly below about 43%; further: 0% is about no effect
# Numbers without * were called inactive; ? = inconclusive; nt = not tested or not shown; [ ] = remark or other dose. The list is not random: actives were taken first. Their share in the collection is about 21%. Unless noted, the call rests on the fitted dose curve; in most records, active means well fitted curve in the direction sought with a large enough effect; inconclusive means small, poorly fitted or top-dose-only effect, or another doubt; inactive means no such curve, though single readings can be large; an effect the other way counts as inactive or inconclusive.
SMILES,Pf growth 96h,Cycloheximide cs,Pf growth 48h,HCV inhibitor,AMA1-RON2 inh,Shiga inhibitor
Cc1ccc(S(=O)(=O)N2C[C@H]3C(=O)C[C@@H](c4ccc(Cl)cc4)N(S(=O)(=O)c4ccc(C)cc4)[C@H]3C[C@H]2c2cccc3ccccc23)cc1,nt,nt,nt,nt,1.5%,nt
COc1ccc(CC(=O)O/N=C(\N)c2cccc([N+](=O)[O-])c2)cc1,53.5%,3.8,42.8%,1.6%,-23.5%,40.4
COCCC1CCCCN1C(=O)c1cccc(OC2CCN(S(C)(=O)=O)CC2)c1 (stereo not drawn),-5.6%,-1.9,-4.2%,nt,1.3%,-9.3
COc1ccc(/C=N/N2C(=O)CSC2=S)cc1,?,9.2,20.1%,16.5%,2.9%,17.3
COc1ccc(/C=N/NC(=O)Nc2nonc2N)cc1,-23.4%,47.9*,97.9%,20.9%,-2.8%,75.1*
O=C1c2ccccc2C(=O)c2c(NCCCN(CCO)CCO)cccc21,44.9%,20.2,?,14.1µM*,?,69.3
COc1ccc(C(O)(CCC(C)C)C(CN2CCOCC2)c2ccccc2)cc1 (stereo not drawn),-4.5%,-1.9,1.65µM*,?,-4.3%,1.9
O=c1c2c3c(sc2nc(NCCO)n1CCc1ccccc1)CCCCC3,?,10.4,?,-17.5%,?,-14.8
O=C(CSc1nc2ccccc2[nH]1)N/N=C/c1ccncc1,17.1%,6.4,2.1%,6.7%,0.8%,16.2
CCN(C(=O)Nc1cccc(Cl)c1)c1ccccc1,-58.6%,-1.6,-10.6%,-20.3%,12.8%,-5.1
COc1ccc(C(C)=O)cc1COC(=O)c1c(C)noc1C,-24.6%,-3.7,nt,10µM*,2.7%,-27.2
COc1ccc(C(C(=O)Nc2ccc3c(c2)OCO3)N(C)C(=O)Cc2c[nH]c3ccccc23)cc1 (stereo not drawn),?,-1.7,?,?,?,-2.5
Nc1c(-c2ccc(Cl)cc2)cnn1-c1cccc([N+](=O)[O-])c1,428.1%,19.3*,32.2%,-16.2%,-22.4%,87.1*
COc1ccc2c(c1OC)C(=O)N1c3ccccc3SC21 (stereo not drawn),121.3%,35.3*,226.2%,20.2%,3.7%,54.2*
C/C(=C\c1ccccc1)CN1CCN(C)CC1,0.0522µM*,-0.3,-13.6%,-8.6%,-5.1%,-3.2
Cc1ccccc1-n1c(C)cc(/C=N/Nc2ccc([N+](=O)[O-])cn2)c1C,nt,36.2*,?,-26.6%,-11.2%,91.2*
CCN1CCN(S(=O)(=O)c2ccc(Cl)c(C(=O)NCCc3ccccc3)c2)CC1,43.5%,nt,71.2%,-4.3%,81.8%,nt
CC(SCC(=O)Nc1ccccc1Br)c1nc2ccccc2c(=O)[nH]1 (stereo not drawn),nt,nt,nt,-3.6%,-11.0%,nt
Cc1nn(C)c(C)c1CN(C)S(=O)(=O)c1ccc2ccccc2c1,?,-3.8,13.1µM*,?,0.0%,-4.8
COc1cccc2cc(C(=O)NC3CC4CCC3C4)oc12 (stereo not drawn),5.4%,14.0*,?,10.5%,-4.5%,20.9
CC1(C)[C@@H](OC(=O)CCC(=O)O)CC[C@@]2(C)[C@H]1CC[C@@]1(C)[C@H]2C(=O)C=C2[C@H]3C[C@](C)(C(=O)O)CC[C@]3(C)CC[C@@]21C,-0.1%[12.8 µM],nt,4.4%[12.8 µM],nt,nt,nt
CC(C)C[C@@H](C(=O)N[C@@H](C(=O)O)c1ccccc1)N1C(=O)N2CCc3c([nH]c4ccccc34)[C@@]2(C)C1=O,?,-2.8,?,10.4%,-10.2%,-1.0
COc1cc(N=c2ssnc2Cl)cc(OC)c1OC,24.0%,-1.9,-5.0%,-2.2%,-9.0%,-8.2
O=S(=O)(NCC(c1ccco1)N1CCCCC1)c1ccccc1C(F)(F)F (stereo not drawn),?,nt,?,2.6%,-9.1%,nt
CN(C)c1ccc(N/C=C/C(=O)c2ccccc2)cc1,nt,27.6*,-37.6%,-19.3%,?,77.8*
SMILES,Pf growth 96h,Cycloheximide cs,Pf growth 48h,HCV inhibitor,AMA1-RON2 inh,Shiga inhibitor
COc1ccc(/C(C)=N/NC(=O)CNC(=O)c2cccnc2)c(OC)c1,8.9%,-6.8,13.8%[0.00184 µM],-0.8%,12.7%,-2.3
O=C(N/N=C/c1cc2c(c([N+](=O)[O-])c1)OCO2)c1ccncc1,2.33µM*,-2.4,75.4%,-8.5%,36.0%,nt
CC1CCN(C(=O)CSCc2ccc(Cl)cc2)CC1,132.7%,34.9*,nt,-2.1%,0.2%,31.0
O=C(NC(=S)Nc1ccccc1N1CCCCC1)c1ccc(F)cc1Cl,?,2.1,11.7µM*,nt,12.4%,3.9
O=C(CN1CCN(c2ccc(O)cc2)CC1)Nc1ccc2c(c1)OCCCO2,?,nt,?,6.31µM*,-5.7%,nt
c1ccc(OCc2nc3c4c(ncn3n2)-c2ccccc2CC42CCCC2)cc1,-3.5%,-2.4,13.1µM*,?,13.4%,-4.1
COC(=O)c1cccc(NC(=O)c2cnccn2)c1,?,-0.6,45.2%,-20.7%,19.9%,-3.4
C=CCc1cc(/C=N/NC(=O)CSc2nnc(CCCc3ccc(OC)cc3)o2)cc(OC)c1O,0.0586µM*,-1.8,nt,?,14.0%,-17.2
CCc1nnc(NC(=O)C2Cc3ccccc3CN2S(=O)(=O)c2cccs2)s1 (stereo not drawn),5.7%[5.75 µM],43.3*,?,5.9%,15.6%,48.8*
Cc1nc(-c2ccccc2)sc1C(=O)O,29.6%,31.5*,54.7%,12.8%,-1.1%,83.8*
O=C(Nc1ccc2oc(-c3ccccc3)nc2c1)C1CCCO1 (stereo not drawn),344.3%,45.3*,236.1%,-0.4%,1.7%,66.5*
CCC(=O)N1CCN(c2nc3ccccc3s2)CC1,66.4%,22.6*,nt,?,-3.3%,35.8
CN1CCN(NC(=O)Nc2cccc(F)c2)CC1,?,10.9*,13.0%,2.8%,-5.9%,50.2
CC(C)c1cc(C(=O)Nc2cccc(Cl)c2)no1,?,30.0*,-12.0%,?,48.0%,82.3*
Cc1ccccc1N(C(=O)Cc1ccsc1)C(C(=O)NC1CCCCC1)c1ccc(F)cc1 (stereo not drawn),?,-1.6,0.6%,0.8%,-3.4%,-14.3
CC(C)CC1OC(C(C)C)Cc2[nH]c(=S)[nH]c(=O)c21 (stereo not drawn),nt,nt,nt,nt,118.6%,nt
COc1cc(/C=N/NC(=O)CN(CCc2ccccc2)S(=O)(=O)c2ccc(NC(C)=O)cc2)cc(OC)c1OC,40.6%,-1.4,?,-25.7%,-5.3%,-8.1
Cc1cccn2c(=O)c3cc(C#N)c(=N)n(Cc4cccnc4)c3nc12,nt,nt,nt,7.0%,-12.3%,nt
O=c1[nH]cn[nH]1,0.0%,-0.8,62.4%,0.562µM*,6.6%,-6.4
CN(C)c1ccc(C(=O)N2CCN(C(=O)C3CCCO3)CC2)cc1 (stereo not drawn),nt,nt,nt,28.0%,1.1%,nt
O=C(NCc1ccc(Cl)cc1)c1csc(-c2cccnc2)n1,41.5%,-4.8,?,-14.8%,-3.8%,-9.8
COc1ccc(NC(=O)CN(C)S(=O)(=O)c2ccc3c(c2)c(=O)n(C)c(=O)n3C)cc1,13.1µM*,-3.8,-0.1%,-0.1%,11.2%,25.6
CC(=O)NC1Sc2ccccc2N=C1c1ccccc1 (stereo not drawn),?,42.8*,175.0%,?,-4.4%,111.1*
